Hit rate of the full screen: of about 85,000 compounds, about 440 (0.52%) showed an effect of 50% or more. This is one part of a sample in which strong results are shown more often than they occur.
Assay: In vitro enzyme assay to detect hydrolysis of chlorophenol red-beta-D-[…] directly proportional to the number of Toxoplasma stably expressing beta-galactosidase
Assay type: functional, organism-based, Toxoplasma gondii
Design: scale not given: in the data most compounds retested in dose-response had high values

Cc1c(Cl)cccc1NC(=O)CSc1nnc[nH]1
Percent Effect (50 µM): -6.056%

CC(C)(CO)NCC(O)c1cccc(Cl)c1 (centres undefined)
Percent Effect (50 µM): 48.83%

Cc1ccc(C(=O)N2C[C@@H](CO)[C@H](N(C)C)C2)cc1
Percent Effect (50 µM): 0.785%

CC1c2ccsc2CCN1CCC(=O)NC(N)=O (centres undefined)
Percent Effect (50 µM): -3.706%

CNC(C)CCNC(=O)c1cc(C)nn1C (centres undefined)
Percent Effect (50 µM): -4.64%

CN1CCCN(C(=O)c2ccc(C#N)cc2)CC1
Percent Effect (50 µM): -7.834%

COc1ccc(CNC(=O)CN)cc1
Percent Effect (50 µM): -16.08%

CNc1ncc2c(n1)CN(CCc1ccccc1)C2=O
Percent Effect (10 µM): -25.26%

COc1c(CNC2(c3ccc(Cl)cc3)CCC2)c(C)nn1C
Percent Effect (10 µM): 7.233%

CCCN1CCC(CNc2ncccc2F)C1 (centres undefined)
Percent Effect (50 µM): -12.03%

CC(CNC(=O)c1cccc(OC(F)F)c1)N(C)C (centres undefined)
Percent Effect (50 µM): -0.9989%

COc1cc2cc(C(=O)O)n(C)c2c(OC)c1OC
Percent Effect (10 µM): -3.347%

COC(=O)CC(NC(=O)c1cc(C)n[nH]1)C1CC1 (centres undefined)
Percent Effect (50 µM): 5.421%

COc1cccc(-c2cc(C(=O)Nc3nc[nH]n3)[nH]n2)c1
Percent Effect (10 µM): 20.51%

CSCC(=O)NC(C1CCNCC1)[C@H]1C[C@@H](O)C1 (some centres undefined)
Percent Effect (50 µM): 54.38%

Cc1cccc(C)c1OCC(=O)N1CCOCC1c1ncon1 (centres undefined)
Percent Effect (10 µM): 56.8%

CCc1ccccc1-n1c(CNC)n[nH]c1=O
Percent Effect (50 µM): 9.34%

COc1ccccc1CC1CCCN(C(=O)c2nccnc2N)C1 (centres undefined)
Percent Effect (10 µM): -6.18%

Nc1nc2c(s1)Cc1ccccc1-2
Percent Effect (50 µM): -5.547%

CSc1ccc(CN2C[C@@H]3CC[C@@](O)(c4ccc(C)cn4)[C@@H]3C2)cc1
Percent Effect (10 µM): 14.14%

N#Cc1ccc(CN2CCNC(=O)C2c2cccs2)cc1 (centres undefined)
Percent Effect (10 µM): 7.265%

Cc1ccc(F)cc1S(=O)(=O)N1CCN[C@H](C)C1
Percent Effect (50 µM): -0.3006%

CCc1nsc(N2CC(CO)C2)n1
Percent Effect (50 µM): 7.559%

CC(CNC(=O)c1cncc(Br)c1)N1CCCC1 (centres undefined)
Percent Effect (50 µM): 12.86%

CC(C(=O)Nc1nccs1)N1CCc2nn(C)c(=O)cc2C1 (centres undefined)
Percent Effect (10 µM): 7.43%

O=C(NCCc1cccs1)c1cc[nH]n1
Percent Effect (50 µM): 7.034%

CCc1nc(NCCCn2cccn2)c2c(n1)c(C)nn2CC
Percent Effect (10 µM): 14.75%

Cc1cc(CN2CCCC2)cc(Oc2ccc3c(c2)CC(CN)O3)c1 (centres undefined)
Percent Effect (10 µM): -8.923%

N#CCCNC(=O)CN1CCCCC1
Percent Effect (50 µM): -2.214%

CCn1nc(C)c2nc(C(C)C)nc(NCCOC)c21
Percent Effect (10 µM): 21.04%

COc1ncccc1C(=O)NCC(=O)N1CCCC1
Percent Effect (50 µM): -2.429%

CC(C)N1CCC(c2n[nH]cc2-c2ccnc(N)c2)C1 (centres undefined)
Percent Effect (10 µM): 18.38%

Cc1cc(C(=O)N2CCN(c3nc4c(C(C)C)cccc4s3)CC2)on1
Percent Effect (10 µM): 83.09%

COC[C@H]1CCC[C@H]1NC(=O)CCn1cncn1
Percent Effect (50 µM): 1.07%

Cc1cccc(CNC(=O)C2CCCCC(=O)N2)c1 (centres undefined)
Percent Effect (50 µM): -7.628%

Cc1n[nH]cc1CNCc1nccs1
Percent Effect (50 µM): -5.718%

CCCNC(=O)c1ccc(CN2CCCC2)cc1
Percent Effect (50 µM): 0.8478%

CC(C(N)=O)N(C)CCCOc1ccccc1 (centres undefined)
Percent Effect (50 µM): 9.989%

CCN1CCN(CC(=O)Nc2ccc(OC)cc2)CC1
Percent Effect (50 µM): 6.454%

O=C(N1CCC(Oc2ccncc2)C1)C1(c2cccc(F)c2)CC1 (centres undefined)
Percent Effect (10 µM): 4.06%

CC(=O)Nc1ncc(S(=O)(=O)Nc2ccc(F)cc2F)s1
Percent Effect (10 µM): -1.674%

O=C(CN1CCn2ccnc2C1)Nc1ccc(Cl)cn1
Percent Effect (50 µM): -8.564%

O=C(O)C(F)(F)F.O=C1COC2(CCN(Cc3nccs3)CC2)CN1c1ccccc1
Percent Effect (10 µM): -19.73%

c1ccc(Nc2nccs2)nc1
Percent Effect (50 µM): -28.74%

Cn1ncc2c(N3CCS(=O)(=O)CC3)nc(-c3cccnc3)nc21
Percent Effect (10 µM): 6.498%

CN(C)C(=O)c1cc(-c2ccncc2)[nH]n1
Percent Effect (10 µM): -7.126%

O=C(NC1(CCO)CCC1)c1c(O)cc(F)cc1F
Percent Effect (50 µM): -3.362%

O=C1CNC2(CCCCC2)C(=O)N1
Percent Effect (50 µM): -1.267%

CN(C)CCCNCC1CCOC(C)(C)C1 (centres undefined)
Percent Effect (10 µM): 15.27%

NC(=O)CN1CCCN(C(=O)c2ccc(Br)o2)CC1
Percent Effect (50 µM): -5.913%

CC(=O)N[C@H]1CCO[C@@H](c2cccc(NC(=O)c3cccc(F)c3)c2)C1
Percent Effect (10 µM): 20.53%

CCc1cc(NCc2cccnc2)n2nccc2n1
Percent Effect (50 µM): 3.949%

CCC(N)c1cccc(OC)n1 (centres undefined)
Percent Effect (50 µM): -11.92%

CCNC(=O)N1CCC(NC(=O)c2ccc(C)o2)CC1
Percent Effect (50 µM): -1.852%

CC(C)(C)c1nccc(C2(c3ccccc3Cl)CCNCC2)n1
Percent Effect (10 µM): 94.8%

CCOc1ncccc1C(=O)N1CCCN(C)CC1
Percent Effect (50 µM): 3.231%

CC(O)CN1CCN(Cc2cccc(C(=O)N(C)C)c2)CC1 (centres undefined)
Percent Effect (10 µM): 5.816%

CCCn1ccnc1CNC(=O)CCNS(C)(=O)=O
Percent Effect (50 µM): -5.274%

COCc1nn(Cc2ccccc2Cl)c(=O)o1
Percent Effect (50 µM): 10.13%

COc1c(C(=O)NCc2cccnc2)nnn1Cc1ccccc1
Percent Effect (10 µM): 61.62%

CN(C)c1ncc2c(n1)CN(C1CC(C)(C)NC(C)(C)C1)C2=O
Percent Effect (10 µM): -0.4714%

NCC(=O)N1CCCC(CCc2ccc(F)c(F)c2)C1 (centres undefined)
Percent Effect (50 µM): 39.41%

CC1CCCN(Cn2nccc2-c2cccnc2)C1 (centres undefined)
Percent Effect (50 µM): 7.827%

CCCc1nc(NCCCOC)c2c(n1)c(C)nn2CC
Percent Effect (10 µM): 90.71%

CC(N)c1nnc2ccccn12 (centres undefined)
Percent Effect (50 µM): 17.22%

COc1cc(OC)cc(N2CC(N)CC2=O)c1 (centres undefined)
Percent Effect (50 µM): 17.36%

COCCNS(=O)(=O)c1ccc(CN)cc1
Percent Effect (50 µM): -7.365%

COC(=O)c1cnc(O)cn1
Percent Effect (50 µM): 0.4239%

Cc1cncc(C(N)=O)c1
Percent Effect (50 µM): 97.16%

CC(C)[C@H](N)C(=O)N1CCC(C2CCOCC2)CC1
Percent Effect (50 µM): 8.319%

CC(C)NC(=O)c1ccc(N2CCCCC2=O)cc1
Percent Effect (50 µM): 19.08%

CSCC[C@H](N)C(=O)N(C)Cc1ncc(Cl)n1C
Percent Effect (50 µM): -3.024%

CCC(C)NC(=O)NC1CCN(c2ccccn2)CC1 (centres undefined)
Percent Effect (50 µM): -18.28%

Cc1csc(N2CCN(C(=O)c3ccc(C)s3)CC2)n1
Percent Effect (10 µM): -15.38%

C[S+]([O-])c1nncn1Cc1cccc2cccnc12 (centres undefined)
Percent Effect (50 µM): -6.749%

CSc1ccccc1C(=O)NCCSc1nnnn1C
Percent Effect (50 µM): -10.69%

Cc1cc(CNC(=O)CCCN2CCCCC2)ccn1
Percent Effect (50 µM): -5.389%

O=C(NCc1nc(C2CC2)no1)Nc1nncs1
Percent Effect (50 µM): 96.18%

NC(=O)COC(=O)c1cc(Cl)cc(C(F)(F)F)c1
Percent Effect (50 µM): -16.81%

CCN1CC2(CC1=O)CN(Cc1ccncc1)CCN(C(=O)C(C)C)C2.O=C(O)C(F)(F)F.O=C(O)C(F)(F)F (centres undefined)
Percent Effect (10 µM): 78.24%

CCCc1nc(NCCOC)c2c(n1)c(C)nn2CC
Percent Effect (10 µM): 57.71%

Cc1noc(CCCNC(=O)CNC(=O)c2cc3ccccc3[nH]2)n1
Percent Effect (10 µM): 4.234%

O=C(CCCNC(=O)C1CC1)Nc1cnn(-c2ccccc2Cl)c1
Percent Effect (10 µM): 12.28%

COc1c(C(=O)NCC2CCCO2)nnn1Cc1ccccc1 (centres undefined)
Percent Effect (10 µM): 62.42%

O=C(O)C(F)(F)F.O=C1COC2(CCN(S(=O)(=O)C3CC3)CC2)CN1c1cccnc1
Percent Effect (10 µM): 59.25%

CCCn1ccnc1CNC(=O)CCC(=O)N(C)C
Percent Effect (50 µM): -10.54%

Cc1scc(-c2nnc(SCC(N)=O)n2C)c1C
Percent Effect (50 µM): -29.64%

CSCC(CCO)NC(=O)c1coc2ccccc12 (centres undefined)
Percent Effect (50 µM): -6.179%

CC(=O)Cc1ccn(C(C)C)n1
Percent Effect (50 µM): -14.04%

NCC(c1ccccc1)N1CCc2sccc2C1 (centres undefined)
Percent Effect (10 µM): -0.2514%

O=C(CC1CC1)N1CCC2(CC1)CN(c1cccnc1)C(=O)CO2.O=C(O)C(F)(F)F
Percent Effect (10 µM): -21.74%

NC(=O)C1CCN(CCOc2ccccc2F)CC1
Percent Effect (50 µM): -5.356%

Cc1cc(F)ccc1S(=O)(=O)N1C[C@H](C2CC2)[C@@H](N)C1
Percent Effect (50 µM): 8.476%

COc1c(CNC2CCOc3ccccc32)c(C(C)C)nn1C (centres undefined)
Percent Effect (10 µM): 0.6462%

COCc1ccc(C(=O)N2CCN(CCS(C)(=O)=O)CC2)cc1
Percent Effect (10 µM): -0.2262%

Cc1nnsc1CN(C)C(=O)c1ccccc1
Percent Effect (50 µM): 22.64%

CCn1cc(CN(C)S(=O)(=O)c2ccccc2)cn1
Percent Effect (10 µM): 61.21%

NC1CCN(c2ccc(C(F)(F)F)cn2)CC1
Percent Effect (50 µM): 7.702%

Cn1cc(CN2CC(C(=O)Nc3ccccc3)C3(CCOCC3)C2)cn1.O=C(O)C(F)(F)F (centres undefined)
Percent Effect (10 µM): -1.627%

Cc1ccc(-c2cccc(N3CCC(NC4CCOCC4)CC3)c2)cc1
Percent Effect (10 µM): 36.9%

CCN1CCN(Cc2c(-c3ccco3)[nH]c3ncccc23)CC1
Percent Effect (10 µM): -25.08%

CN(C)CCNCCC(c1ccccc1)C1CCOC(C)(C)C1.O=C(O)C(=O)O (centres undefined)
Percent Effect (10 µM): -5.061%

CCC(=O)NC(C)(C#N)C(C)C (centres undefined)
Percent Effect (50 µM): 2.056%

CCCn1c(NCCc2ccccc2)nc2c(C)nn(C)c2c1=O
Percent Effect (10 µM): 74.28%

O=C(NCC1CCN(C2CC2)C1)c1ccccc1F (centres undefined)
Percent Effect (50 µM): 13.84%

COc1cc2cc(C(=O)NCCC(=O)O)n(C)c2c(OC)c1OC
Percent Effect (10 µM): 74.68%

NC(=O)CCN1C(=O)CCC1=O
Percent Effect (50 µM): 1.954%

CCc1n[nH]c(NC(=O)c2cc(C(C)=O)cs2)n1
Percent Effect (50 µM): -2.258%

CCN(Cc1nonc1C)C(=O)Cn1nc(C(F)(F)F)cc1C1CC1
Percent Effect (10 µM): 53.8%

Cn1cccc1C(=O)N1C[C@@H](OCc2ccncc2)[C@@H]2OCCC[C@@H]21.O=C(O)C(F)(F)F
Percent Effect (10 µM): 96.07%

Cc1[nH]c2ccccc2c1-c1ccnc(NCCN2CCCCC2)n1
Percent Effect (10 µM): 28.85%

CC(O)CNCc1ccc(OCc2ccc3c(c2)OCCO3)cc1.Cl (centres undefined)
Percent Effect (10 µM): -0.2514%

CN1CCOC(C(=O)N(C)Cc2cccc(O)c2)C1 (centres undefined)
Percent Effect (50 µM): -4.809%

Cc1[nH]ncc1C(=O)NCCCSCC(C)C
Percent Effect (50 µM): 11.62%

COCc1cccc(C(=O)Nc2ccncc2)c1
Percent Effect (50 µM): -8.978%

Cc1ccc(CN(CCCn2ccnc2)Cc2cc(F)ccc2F)s1.O=C(O)CC(O)(CC(=O)O)C(=O)O
Percent Effect (10 µM): 64.14%

CCC1=NC(SCC(=O)c2ccccc2)c2cc(CC)sc2N1 (centres undefined)
Percent Effect (10 µM): 88.55%

c1cnc(-c2nn3c(CN4CCOCC4)nnc3s2)cn1
Percent Effect (10 µM): 68.89%

CC1CCC(N2Cc3nc(N)ncc3C2=O)CC1 (centres undefined)
Percent Effect (10 µM): -0.06734%

— ChEMBL document CHEMBL3988442, “University of Dundee, Small-Polar-MMV Screening Library” (2021)
